Screen size: about 310,000 compounds; about 14,000 (4.5%) showed an effect of 50% or more. The effect is printed as a negative number. This is one part of a sample in which strong results are shown more often than they occur.
Biological target: human ether-à-go-go-related gene (hERG) potassium channel (human, UniProt Q12809)
Experiment: primary screen, population patch clamp on CHO cells stably expressing hERG; higher = less effect of the substance
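Further: peak tail current of the secondary pulse compared with the same well before compound.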

Sequence of human ether-à-go-go-related gene (hERG) potassium channel (Q12809 whole entry, looked up): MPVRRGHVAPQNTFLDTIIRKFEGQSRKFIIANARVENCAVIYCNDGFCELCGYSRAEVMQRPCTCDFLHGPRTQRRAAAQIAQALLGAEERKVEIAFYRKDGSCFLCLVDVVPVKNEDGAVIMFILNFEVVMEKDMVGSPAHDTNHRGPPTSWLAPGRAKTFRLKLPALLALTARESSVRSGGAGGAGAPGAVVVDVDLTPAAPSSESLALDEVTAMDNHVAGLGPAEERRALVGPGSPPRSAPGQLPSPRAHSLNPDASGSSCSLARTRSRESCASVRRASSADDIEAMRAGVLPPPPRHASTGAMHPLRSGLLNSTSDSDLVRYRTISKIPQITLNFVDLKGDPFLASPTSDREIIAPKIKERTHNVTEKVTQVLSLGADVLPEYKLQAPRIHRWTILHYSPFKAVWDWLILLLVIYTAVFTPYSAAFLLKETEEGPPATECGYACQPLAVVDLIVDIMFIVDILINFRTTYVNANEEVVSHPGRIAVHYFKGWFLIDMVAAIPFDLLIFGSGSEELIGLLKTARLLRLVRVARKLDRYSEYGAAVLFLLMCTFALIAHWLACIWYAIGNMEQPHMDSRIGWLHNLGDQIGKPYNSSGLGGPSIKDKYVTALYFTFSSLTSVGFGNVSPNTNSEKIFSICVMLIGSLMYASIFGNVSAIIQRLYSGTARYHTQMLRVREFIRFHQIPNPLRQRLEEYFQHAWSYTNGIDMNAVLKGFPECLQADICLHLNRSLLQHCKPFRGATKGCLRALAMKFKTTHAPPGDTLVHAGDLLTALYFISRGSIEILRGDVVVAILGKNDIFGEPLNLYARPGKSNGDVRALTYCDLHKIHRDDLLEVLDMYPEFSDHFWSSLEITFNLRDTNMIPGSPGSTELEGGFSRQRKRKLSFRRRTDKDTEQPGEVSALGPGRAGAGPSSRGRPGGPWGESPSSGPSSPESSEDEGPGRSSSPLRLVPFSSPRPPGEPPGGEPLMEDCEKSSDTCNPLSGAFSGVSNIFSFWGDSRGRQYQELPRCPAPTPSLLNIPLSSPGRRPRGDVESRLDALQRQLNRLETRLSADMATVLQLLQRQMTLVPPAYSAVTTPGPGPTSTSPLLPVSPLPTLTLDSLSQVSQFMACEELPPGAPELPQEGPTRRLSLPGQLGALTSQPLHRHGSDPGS

| SMILES | hERG current change (%, negative = inhibition) at 10uM |
| --- | --- |
| CCC1CCCCN1C(=O)COC(=O)CN(C)S(=O)(=O)c1ccc(NC(C)=O)cc1 (stereo not drawn) | 7.22% |
| CC(=O)Nc1ccc(Nc2ncnc3ccccc23)cc1 | 10.9% |
| O=c1cc(N2CCN(Cc3ccccc3)CC2)c(-c2ccccc2)n[nH]1 | -1.87% |
| CCN1CCN(CCNC(=O)C2CCCN(Cc3nc(-c4cccc(Cl)c4)oc3C)C2)CC1 (stereo not drawn) | -6.73% |
| COc1ccc(C(C)=O)cc1CSC(=N)N.Cl | 9.4% |
| O=C(Nc1ccccc1)C1CCCN(C(=O)c2ccc(Cl)cc2)C1 (stereo not drawn) | -9.92% |
| COc1ccc(C(=O)CC(=O)C(=O)Nc2ccc(OC)c(Cl)c2)cc1 | 12.9% |
| Cc1cccc(OCCn2c(=O)sc3ccccc32)c1 | -3.38% |
| COc1ccc(S(=O)(=O)Nc2cccc(F)c2C)cc1C(=O)N1CCOCC1 | 6.33% |
| COCCCN1C2=C(C(=O)CC(C)(C)C2)C(c2ccc(O)c(OC)c2)C2=C1CC(C)(C)CC2=O | 11.2% |
| COc1ccc(CN(CCN(C)C)c2ccccn2)cc1.O=C(O)/C=C\C(=O)O | -38.5% |
| Cc1ccc(OCCNC(=O)c2cccc(S(=O)(=O)N3CCN(C)CC3)c2)cc1 | -16.6% |
| CCOc1ccc(C(=O)NCCN2CCCC2)cc1.Cl | -40.6% |
| CCc1noc(C)c1C(=O)Nc1ccc(Cl)c(S(=O)(=O)N2CCCCC2)c1 | -71.2% |
| Cc1nc(N)nc(Nc2ccc(Cl)cc2)c1Br | -7.99% |
| Cc1cc(C)cc(NC(=S)N2CCN(C(=O)c3ccco3)CC2)c1 | -0.347% |
| O=C(CN1CCOCC1)N/N=C/c1ccco1 | 17.1% |
| COc1ccc(CN(C)C(=O)c2ccc3c(=O)n4c(nc3c2)CCC4)cc1 | 13.7% |
| COc1ccc(N2C3=[N+](CC2(C)O)c2ccccc2CC3)cc1.[Br-] (stereo not drawn) | -44.3% |

| SMILES | hERG current change (%, negative = inhibition) at 10uM |
| --- | --- |
| C=CCn1c(SCC(=O)c2cccs2)nc2sc(C)cc2c1=O | 1.56% |
| CC(=O)Nc1ccccc1OCCOc1ccc(Br)cc1 | -1.67% |
| O=C1C=C(c2ccc3c(c2)OCO3)C[C@@H](c2ccc(Cl)cc2)C1 | 5.86% |
| COCCOC(=O)C1=C(C)NC2=C(C(=O)CCC2)C1c1ccc2c(c1)OCO2 (stereo not drawn) | -49.6% |
| COc1cccc(CN2CCNC(=O)C2CC(=O)NCCCn2ccnc2)c1 (stereo not drawn) | 37.2% |
| O=C(Nc1ccccc1F)Nc1cc(S(=O)(=O)N2CCOCC2)ccc1N1CCCC1 | -19% |
| COc1ccccc1N1CCN(C(=O)Nc2ccc([N+](=O)[O-])cc2)CC1 | -52.4% |
| Cc1ccc(-c2ccc(C(=O)O)[nH]2)cc1 | -19.1% |
| COc1ccc(N/C(N)=N/c2nc(CSc3ccc(Cl)cc3)cc(=O)[nH]2)cc1 | 17.5% |
| CCC(=O)OCc1cc2cccc(C)c2[nH]c1=O | -1.03% |
| Cn1c(SCc2ccc(Br)cc2)nc2c(c1=O)SCC2 | -18.6% |
| CCN(CC)S(=O)(=O)c1ccc2c(c1)N(CC(=O)NCCc1ccc(S(N)(=O)=O)cc1)C(=O)CO2 | -1.7% |
| CCCn1c(SCC(=O)NCc2ccco2)nnc1-c1ccncc1 | 19.9% |
| O=C(Cc1ccc(-c2ccccc2)cc1)NCCN1CCOCC1 | 0.566% |
| O=C(CC1C(=O)NCCN1Cc1ccccc1C(F)(F)F)NCCN1CCCCC1=O (stereo not drawn) | 16.9% |
| Br.COC(=O)Cn1c(=N)n(CCN2CCCCC2)c2ccccc21 | -19.2% |
| C/C(=N\NC(N)=S)C1C2C3CC4C5CC(C42)C1C53 (stereo not drawn) | -10% |
| Cc1c(C(=O)N2CCN(C(=O)c3ccccc3)CC2)oc2ccc(F)cc12 | -44.8% |
| OC(c1ccccc1)(c1ccc(Cl)cc1)C1CN2CCC1CC2 (stereo not drawn) | -56% |

| SMILES | hERG current change (%, negative = inhibition) at 10uM |
| --- | --- |
| Clc1ccc(CSc2nnc(-c3ccncc3)o2)c(Cl)c1 | 0.528% |
| CCN(CC)C(=O)C1CCC(CNS(=O)(=O)c2cccc3nsnc23)CC1 (stereo not drawn) | 2.47% |
| CCCCOc1ccc(C(=O)Nn2cnnc2)cc1 | -0.225% |
| O=C(O)c1cccc(CSc2nc(-c3ccccc3)cc(C(F)(F)F)n2)c1 | 0.347% |
| O=C(NC1CCN(C(=O)Nc2ccccc2Cl)CC1)c1ccccc1 | 4.22% |
| CSc1cccc(NC(=S)N2CCC(N(C)C3CCCCCC3)CC2)c1 | -62.9% |
| O=C(NCc1ccc(F)cc1)C1CCCN(C(=O)Nc2ccccc2)C1 (stereo not drawn) | -38.5% |
| CCOC(=O)c1nc(Nc2ccc(C(=O)OC)cc2)c2ccccc2n1 | 0.323% |
| CCCCCCN1C=CC=C/C1=C\C=C(C#N)C#N | -71.1% |
| Cc1ccc(C)c(N2CCN(C(=O)CN(C)S(=O)(=O)c3ccc4c(c3)CCC(=O)N4)CC2)c1 | -41.5% |
| O=C(c1ccc(CS(=O)Cc2ccc(Cl)cc2)o1)N1CCN(c2cccc(Cl)c2)CC1 (stereo not drawn) | -52.7% |
| O=C(c1cc(-c2ccc(Cl)cc2)n(-c2ccc(Cl)cc2Cl)n1)N1CCOCC1 | -79.6% |
| NC(=O)c1c(NC(=O)C2c3ccccc3Oc3ccccc32)sc2c1CCCCC2 | 6.4% |
| O=C(Nc1ccc(Cl)cc1)Nc1cc(S(=O)(=O)N2CCOCC2)ccc1N1CCCC1 | -54.5% |
| O=C(c1sc2ccccc2c1Cl)N1CCN(CCc2ccccn2)CC1 | -60.5% |
| CCN(CC)S(=O)(=O)c1ccc(NC(=O)CNC2CCCCC2)cc1.O=C(O)C(=O)O | -7.08% |
| CC1(OC(=O)C2CCCC2)C(=O)C=C2C=C(c3ccsc3)N(CCCCO)C=C2C1=O (stereo not drawn) | 1.16% |
| O=C(CNC(=O)C1COc2ccccc2O1)N/N=C\c1ccc(Cl)cc1 (stereo not drawn) | -69.4% |
| CCCc1nc2oc3c(OCC)ncnc3c2c2c1COC(C)(C)C2 | -13.2% |
